Screening data deposited in PubChem BioAssay by National Center for Advancing Translational Sciences (NCATS).
GCN5L2 inh: qHTS Assay for Inhibitors of GCN5L2 | GCN5L2 HAT assay, ThioGlo1 CoA-SH fluorescence | Potency, µM (top dose mostly 58.9 µM), inactives show at the highest dose activity change, negative = inhibition, hits mostly inhibitors | hit rate 0.21% among 390,000
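Titration-based screen in which CoA formation is detected via maleimide probe ThioGlo1 (50uM) turning fluorescent on thiol reaction; substrates H3(1-25) 75uM and acetyl-CoA 70uM, GCN5L2 20nM, 20 min incubation at room temperature.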
KDM4E inh: qHTS Assay for Inhibitors of Human Jumonji Domain Containing 2E (JMJD2E). Lysine-specific demethylase 4E (Homo sapiens), B2RXH2. JMJD2E catalytic domain, FDH-coupled NADH fluorescence (FDH is formaldehyde dehydrogenase). Potency, µM (doses to about 57.1 µM), inactives show at the top dose activity change, negative = inhibition, usual class: inhibitors. hit rate 1.6% among 230,000. AID 2147, 2009; active = well fitted inhibition curve with a large enough effect, not every such curve was filed as active; inconclusive = small, poorly fitted or top-dose-only effect, or another doubt; inactive = no such curve, though single readings can be large or run the other way;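 also: 0% = wells with enzyme and -100% = buffer wells without enzyme; nearly all actives have a fitted effect of over 50% in size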
APE1 inh: qHTS Assay for Inhibitors of the Human Apurinic/apyrimidinic Endonuclease 1 (APE1); DNA repair nuclease/redox regulator APEX1 (Homo sapiens), P27695; recombinant APE1, TAMRA/BHQ-2 abasic DNA cleavage fluorescence; Potency, µM (doses to about 65.8 µM), for the others: at the highest dose activity change, negative = inhibition, most hits filed as inhibitors; hit rate 0.35% among 350,000;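 also: plate controls were vehicle for no effect and reference inhibitor for full effect; nearly all actives have a fitted effect of over 55% in size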
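APE1 at 0.75 nM final was preincubated with compound 15 min at room temperature, then 50 nM double-stranded THF abasic-site substrate (5'-TAMRA/3'-BHQ-2) was added. Fluorescence (ex 525/em 598 nm) was read kinetically; third-minus-first read gave activity.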
BLM helicase inh: qHTS Assay for Inhibitors of Bloom's syndrome helicase (BLM). recombinant BLM DNA unwinding, fluorescence dequenching. hit rate 0.2% among 350,000. Potency, µM (doses to about 56.1 µM), inactives show at the top dose activity change, negative = inhibition, hits mostly inhibitors. RecQ-like DNA helicase BLM (Homo sapiens), P54132;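 also: plate controls were vehicle for no effect and no enzyme for full effect; nearly all actives have a fitted effect of over 35% in size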
RECQ1 helicase: qHTS Assay for Inhibitors of RecQ-Like Dna Helicase 1 (RECQ1) | RECQ1 DNA unwinding, red fluorescence kinetic read | AID 2549, 2010 | ATP-dependent DNA helicase Q1 (Homo sapiens), P46063 | Potency, µM (titrated, usually from 57.3 µM), for the others: top-dose activity, negative = inhibition, most hits filed as inhibitors | hit rate 0.54% among 240,000;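 also: plate controls were vehicle for no effect and no enzyme for full effect; nearly all actives have a fitted effect of over 30% in size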
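50 nM RECQ1T1 preincubated 15 min with compound in Tris pH 8.0 buffer with MgCl2, DTT, Tween-20 and 2.5 ug/ml poly(dI-dC); started with 200 nM TAMRA/BHQ-2 forked duplex and 2 mM ATP. Unwinding read as fluorescence (525/598 nm), two reads 2 h apart.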
L3MBTL1 inh: qHTS Assay for the Inhibitors of L3MBTL1; Lethal(3)malignant brain tumor-like protein 1 (Homo sapiens), Q9Y468; AlphaScreen L3MBTL1–H3K9me1 peptide binding; Potency, µM (top dose mostly 57.1 µM), inactives show top-dose activity, negative = inhibition, hits mostly inhibitors; hit rate 0.66% among 230,000; AID 485360, 2010; also: nearly all actives have a fitted effect of over 60% in size
Target sequence (Q9Y468 whole entry, looked up): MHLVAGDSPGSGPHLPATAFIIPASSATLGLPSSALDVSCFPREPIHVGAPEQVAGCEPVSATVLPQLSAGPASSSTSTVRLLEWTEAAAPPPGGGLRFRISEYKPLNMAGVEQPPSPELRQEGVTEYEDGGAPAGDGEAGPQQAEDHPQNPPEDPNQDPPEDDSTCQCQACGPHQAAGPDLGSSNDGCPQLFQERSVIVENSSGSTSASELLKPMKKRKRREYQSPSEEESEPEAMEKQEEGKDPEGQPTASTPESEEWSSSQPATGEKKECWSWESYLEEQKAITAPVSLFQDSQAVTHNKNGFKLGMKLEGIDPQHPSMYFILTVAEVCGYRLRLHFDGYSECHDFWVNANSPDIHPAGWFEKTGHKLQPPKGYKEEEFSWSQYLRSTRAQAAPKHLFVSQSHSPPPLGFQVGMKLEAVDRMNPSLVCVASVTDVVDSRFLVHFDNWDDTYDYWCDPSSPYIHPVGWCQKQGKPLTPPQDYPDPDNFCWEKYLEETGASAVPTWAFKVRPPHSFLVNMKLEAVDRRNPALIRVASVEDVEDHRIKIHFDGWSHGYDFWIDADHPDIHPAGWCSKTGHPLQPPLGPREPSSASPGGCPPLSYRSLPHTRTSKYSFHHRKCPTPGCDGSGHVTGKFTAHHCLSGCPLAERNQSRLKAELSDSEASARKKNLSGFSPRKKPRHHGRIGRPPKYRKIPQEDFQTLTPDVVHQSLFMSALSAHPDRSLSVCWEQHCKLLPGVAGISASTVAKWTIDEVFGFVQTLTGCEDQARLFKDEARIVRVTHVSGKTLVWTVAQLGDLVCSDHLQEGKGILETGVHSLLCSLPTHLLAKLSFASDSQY
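L3MBTL1 (50 nM) pre-complexed 30 min with biotinylated H3(1-15)K9me1 peptide (75 nM), then compounds added for 30 min at room temperature; AlphaScreen streptavidin donor/nickel chelate acceptor beads (10 ug/mL final) read after 30 min dark incubation.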
* marks the source's active call; other numbers are inactive results; ! = not active in a repeat; [ ] = remark or other dose. This is one part of a sample in which hits are shown more often than they occur. Unless noted, calls follow the shape of the dose curve; as a rule, active = well fitted curve in the direction sought with a large enough effect; inconclusive = small, poorly fitted or top-dose-only effect, or another doubt; inactive = no such curve, though single readings can be large; an effect the other way counts as inactive or inconclusive. Unless noted, % is scaled to controls: 0 for no effect and ±100 for the full control effect; potency is read from the fitted curve at half-maximal effect.

How did Cc1cc(/C=C(/C#N)C(=O)Nc2ccccc2)c(C)n1-c1cccnc1 do in these assays?
GCN5L2 inh: -6%; KDM4E inh: 4%; APE1 inh: inconclusive; BLM helicase inh: -3%; RECQ1 helicase: 3%; L3MBTL1 inh: 0%

Results for Cc1[nH]n(-c2ccccc2)c(=S)c1C=Nc1ccc([N+](=O)[O-])cc1 ?
GCN5L2 inh: 7.9µM*; KDM4E inh: 6.3µM*; APE1 inh: 1%; BLM helicase inh: -1%; RECQ1 helicase: -16%; L3MBTL1 inh: 3%

Results for COc1cccc(NC(=O)Nc2cccn(Cc3ccccc3)c2=O)c1 ?
GCN5L2 inh: 1%; KDM4E inh: inconclusive; APE1 inh: -6%; BLM helicase inh: -11%; RECQ1 helicase: -6%; L3MBTL1 inh: -8%

How did C/C(=C/C(=O)N1CCc2ccccc21)C(=O)O do in these assays?
GCN5L2 inh: -4%; KDM4E inh: 8%; APE1 inh: 15%; BLM helicase inh: -13%; RECQ1 helicase: -4%; L3MBTL1 inh: -4%

What do the screens show for `COC/C=C/C1=CC2=CC(=O)C(C)(OC(=O)c3cnc4ccccc4n3)C(=O)C2=CN1c1ccc(CO)cc1` (centres undefined)?
GCN5L2 inh: inconclusive; KDM4E inh: -8%[11.4 µM]; APE1 inh: 11µM*!; BLM helicase inh: 13µM*!; RECQ1 helicase: -21%[11.5 µM]; L3MBTL1 inh: 3.2µM*

How did CC1(OC(=O)CCc2ccccc2)C(=O)C=C2C=C(c3ccc(C#N)cc3)N(c3ccccc3)C=C2C1=O (centres undefined) do in these assays?
GCN5L2 inh: 1%; KDM4E inh: 11µM*; APE1 inh: -3%[12.4 µM]; BLM helicase inh: -1%[12.4 µM]; RECQ1 helicase: -5%[11.5 µM]

What do the screens show for `CC(C)(C)C1=CC(=Nc2ccccc2N)C=C(C(C)(C)C)C1=O`?
GCN5L2 inh: -2%; KDM4E inh: 5%; APE1 inh: 5%; BLM helicase inh: -1%; RECQ1 helicase: -16%; L3MBTL1 inh: 2%

What do the screens show for `O=c1[nH][nH]cc1C=Nc1ccccc1O`?
GCN5L2 inh: 1%; KDM4E inh: 25µM*; APE1 inh: 1%; BLM helicase inh: 1%; RECQ1 helicase: -4%; L3MBTL1 inh: -28%

How did Oc1ccc(COC2CCCC2)c2cccnc12 do in these assays?
GCN5L2 inh: -9%; APE1 inh: 8%; L3MBTL1 inh: 20µM*

How did O=C[C@H](O)[C@@H](O)[C@@H](O)[C@H](O)CO do in these assays?
APE1 inh: 1%

What do the screens show for `Cc1nn(-c2ccccc2)c2c1C(c1ccc([N+](=O)[O-])cc1)C(C#N)=C(N)O2` (centres undefined)?
GCN5L2 inh: -5%; KDM4E inh: 18µM*; APE1 inh: -1%; BLM helicase inh: -7%; RECQ1 helicase: 0%; L3MBTL1 inh: -16%

How did O=c1[nH]c(/C=C\c2cccc(O)c2)nc(O)c1[N+](=O)[O-] do in these assays?
GCN5L2 inh: -8%; APE1 inh: -7%; BLM helicase inh: 5%; L3MBTL1 inh: 3%

What do the screens show for `COC1=C(N)C(=O)c2nc(-c3nc(C(=O)O)c(C)c(-c4ccc(OC)c(OC)c4O)c3N)ccc2C1=O`?
GCN5L2 inh: 49%; KDM4E inh: 331%; APE1 inh: -10%; BLM helicase inh: 3.5µM*; RECQ1 helicase: -17%; L3MBTL1 inh: 20µM*

Results for Cc1ccsc1/C=C/C1=NCCCN1C ?
GCN5L2 inh: -4%; KDM4E inh: inconclusive; APE1 inh: 6%; BLM helicase inh: 4%; RECQ1 helicase: 15%; L3MBTL1 inh: -4%

Results for O=C(Nc1cccc(Cl)c1)OCC#CCCl ?
GCN5L2 inh: inconclusive; APE1 inh: 1.6µM*; BLM helicase inh: 28µM*; RECQ1 helicase: 28µM*

Results for COc1ccccc1NC(=O)CCN1CCN(CCC(=O)Nc2ccccc2OC)CC1 ?
GCN5L2 inh: -1%; KDM4E inh: 1%; APE1 inh: -8%; BLM helicase inh: -1%; RECQ1 helicase: inactive; L3MBTL1 inh: 1%

What do the screens show for `Nc1ccccc1N=c1ssnc1Cl`?
GCN5L2 inh: 28µM*; KDM4E inh: inconclusive; APE1 inh: 10%; BLM helicase inh: -2%; RECQ1 helicase: -15%

How did CCCCCCCCCCCCCCCCn1cc[n+](Cc2ccccc2)c1C do in these assays?
GCN5L2 inh: 8.9µM*; APE1 inh: inconclusive; BLM helicase inh: inconclusive; RECQ1 helicase: -24%

How did Cc1ccc(C(=O)NCCCNC(=O)Cc2ccc(Cl)cc2)cn1 do in these assays?
GCN5L2 inh: -7%; APE1 inh: 13%; L3MBTL1 inh: 1%

How did O=S(=O)(c1ccccc1)N1CCC2(CC1)CN(Cc1ccccc1)C2 do in these assays?
GCN5L2 inh: 11%; APE1 inh: 5%; BLM helicase inh: -8%; RECQ1 helicase: inactive

How did Cc1ccc2c(c1)C1CC(C)(O2)N(c2cccc(C(=O)NC3CCN(Cc4ccccc4)CC3)c2)C(=O)N1 (centres undefined) do in these assays?
GCN5L2 inh: 1%; APE1 inh: 24µM*; BLM helicase inh: 1%

How did CCc1ccc(NC(=O)c2cnn(-c3c(C)cccc3C)c2C2CCN(C(=O)OC(C)(C)C)CC2)cc1 do in these assays?
GCN5L2 inh: -24%; BLM helicase inh: -12%

Results for COc1cc2c(cc1OC)-c1n[nH]c(=S)n1C(C)(C)C2 ?
GCN5L2 inh: -3%; KDM4E inh: inconclusive; APE1 inh: -4%; BLM helicase inh: 3%; RECQ1 helicase: -5%

How did O/N=C1/C2C3C(Br)C4C5CC(C1C53)C24 (centres undefined) do in these assays?
GCN5L2 inh: -1%; KDM4E inh: 6%; APE1 inh: 2%; BLM helicase inh: -1%; RECQ1 helicase: -8%; L3MBTL1 inh: 3%

What do the screens show for `Cc1ccc(C(=O)N/N=C\c2ccc(Br)o2)o1`?
GCN5L2 inh: 2.5µM*; KDM4E inh: -7%; APE1 inh: -3%; BLM helicase inh: -1%; RECQ1 helicase: -1%; L3MBTL1 inh: -1%

How did O=C1CC(c2ccccc2)Oc2cc(O)cc(O)c21 (centres undefined) do in these assays?
GCN5L2 inh: -14%; KDM4E inh: -2%; APE1 inh: inconclusive; BLM helicase inh: -5%; RECQ1 helicase: inactive

Results for CCCCCCCCCCCCCCCC(=O)C1=C(O)C(CO)OC1=O (centres undefined) ?
GCN5L2 inh: 11µM*; APE1 inh: inconclusive; RECQ1 helicase: 35µM*

How did COc1ccccc1CCC(=O)Nc1ccc2c(c1)CN(Cc1ccc(C)o1)CC2 do in these assays?
GCN5L2 inh: inconclusive; APE1 inh: 16%; BLM helicase inh: -6%
